Data as given in PubChem BioAssay (NCATS).
Inconclusive results are not listed. Calls of active or inactive are those of the source. Calls follow the shape of the dose curve; as a rule, active = well fitted inhibition curve with a large enough effect; inconclusive = small, poorly fitted or top-dose-only effect; inactive = flat fitted curve, though single readings scatter.

tested on: Zika virus NS2B-NS3 protease; experiment: Primary screen GU AMC qHTS for Zika virus inhibitors (AID 1347154); settings: Zika NS2B-NS3 unlinked protease, AMC fluorogenic substrate; series mostly up to 54.1 µM; activity change, negative = inhibition: at the top concentration;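 also: 0% = no-inhibitor control and -100% = no-enzyme control; nearly all actives have a fitted effect of over 70% in size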
Method in brief: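 Unlinked Zika NS2B hydrophilic domain–NS3 protease complex at 25 nM in 10 mM Tris-HCl pH 8.0, 0.01% Tween 20, with an AMC peptide substrate. Fluorescence change (340/450 nm) over 15 min at room temperature, normalized to controls, fitted to 4-parameter Hill.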

Activity change, negative = inhibition, inactive:
CCCCCCCCCC(=O)OCC(CO)OC(=O)CCCCCCCCC (stereo not drawn) 1.45% [at 6.83 µM]
C[C@H](N)CCCP(=O)(O)O 6.69%
CCCCC/C=C\C/C=C\CCCCCCCC(=O)NCC(=O)O 18.9% [at 6.83 µM]
N[C@@]1(C(=O)O)CO[C@H]2[C@H](C(=O)O)[C@H]21 23%
CNC(=O)[C@H]1O[C@@H](n2cnc3c(N)ncnc32)[C@H](O)[C@@H]1O 7.95%
COC(=O)[C@@H](N)CSC/C=C(\C)CC/C=C(\C)CCC=C(C)C 5.97%
O=C(O)[C@H]1CCCN1 3.74%
CCCC(=O)NCCc1c(I)[nH]c2ccc(OC)cc12 -2.6%
CC(C)=CCN1CCC2(CCc3ccccc32)CC1 2.32%
CCCCC/C=C\C/C=C\C/C=C\C/C=C\CCCC(=O)O[C@H](COCCCCCCCCCCCCCCCC)COP(=O)([O-])OCC[N+](C)(C)C 13.2% [at 6.83 µM]
CCCCCCCC/C=C\CCCCCCCC(=O)OCC(CO)OC(=O)CCCCCCC/C=C\CCCCCCCC (stereo not drawn) -0.778% [at 6.83 µM]
O=C(O)[C@@H]1CN[C@@H](C(=O)O)C1 8.75%
CC(CCCCC(=O)Nc1ccc(C(F)(F)F)cc1)NCCc1cnc[nH]1 (stereo not drawn) -1.51%
Nc1ncnc2c1ncn2C1O[C@H](COP(=O)(O)O)[C@@H](O)[C@H]1O (stereo partly drawn) 14.4%
C[C@H](CCC(=O)O)C1CC[C@H]2C3CC[C@@H]4C[C@H](O)CC[C@]4(C)C3C[C@H](O)[C@]12C (stereo partly drawn) -4.86%
CC/C=C\C/C=C\C/C=C\CCCCCCCCCC(=O)O 1.1% [at 6.83 µM]
NC(C(=O)O)C(CC(=O)O)c1ccc(Cl)cc1 (stereo not drawn) 1.17%

Potency, inactive:
O=C(NCCCCCCNC(=O)ON=C1CCCCC1)ON=C1CCCCC1
